SMARCA2 act – increases SMARCA2 function in MMTV reporter cells; MG213 cells, MMTV-luciferase reporter, dexamethasone, overnight; activation, % at 9.1 µM; actives 1% (n = 370,000); in the data active means activation above about 7.8%
FGF22 binding – binders of recombinant human FGF22 by thermal shift; Q9HCT0; SYPRO orange fluorescence; percent of sucrose octasulfate shift, DMSO zero; activity (Tm shift, normalised), % at 9.99 µM; actives 1.5% (n = 340,000);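 active means mean Tm shift, scaled 0 neutral to 100 positive control, at about 1.3% or above, every replicate too, limit read from the data; inconclusive means no clear call, values can overlap the other calls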
Target sequence (Q9HCT0 whole entry, looked up): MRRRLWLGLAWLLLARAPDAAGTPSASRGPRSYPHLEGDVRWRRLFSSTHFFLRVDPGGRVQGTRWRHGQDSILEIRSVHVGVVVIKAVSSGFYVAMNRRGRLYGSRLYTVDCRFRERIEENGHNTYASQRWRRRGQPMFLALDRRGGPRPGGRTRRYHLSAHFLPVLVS
esBAF inh – blocks esBAF chromatin remodeling in mouse ES cells | actives 2% (n = 350,000) | reporter increase, % at 12.5 µM | AID 602393 | Bmi1-luciferase knock-in reporter, 24 h; 100% = twice the neutral-well signal; in the data active means activation above about 40%; inconclusive means no clear call, values can overlap the other calls;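 further: a rise in the Bmi1 reporter signal indicates esBAF inhibition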
AF4-AF9 inh – inhibitors of human MLL-AF4/AF9 interaction | inhibition, % at 10 µM | P42568 | AlphaScreen, biotin-AF4 peptide binding to FLAG-AF9 | actives 0.47% (n = 350,000);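 active means every replicate reaching a set inhibition limit, whatever the replicate mean, cut at about 25% in these data; inconclusive means mean inhibition reaches that limit but some replicates miss it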
Target sequence (P42568 whole entry, looked up): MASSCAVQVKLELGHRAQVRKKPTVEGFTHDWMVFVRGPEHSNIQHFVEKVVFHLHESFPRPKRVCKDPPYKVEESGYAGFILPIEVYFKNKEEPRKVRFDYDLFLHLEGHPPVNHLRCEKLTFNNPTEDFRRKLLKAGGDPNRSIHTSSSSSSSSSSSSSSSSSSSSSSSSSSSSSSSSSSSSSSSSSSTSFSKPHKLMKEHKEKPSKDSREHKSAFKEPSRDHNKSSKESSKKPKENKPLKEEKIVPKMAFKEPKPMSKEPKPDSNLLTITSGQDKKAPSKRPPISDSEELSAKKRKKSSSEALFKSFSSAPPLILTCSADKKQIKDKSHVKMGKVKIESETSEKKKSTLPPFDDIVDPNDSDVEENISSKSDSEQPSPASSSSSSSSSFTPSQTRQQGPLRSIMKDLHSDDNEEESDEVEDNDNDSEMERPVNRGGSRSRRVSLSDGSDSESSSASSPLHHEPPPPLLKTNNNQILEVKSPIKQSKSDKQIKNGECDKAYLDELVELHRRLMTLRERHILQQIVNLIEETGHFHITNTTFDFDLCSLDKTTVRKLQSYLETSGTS
MITF act – increases MITF-driven TRPM1 promoter luciferase signal. AID 588334. actives 0.75% (n = 300,000). activation, % at 12.5 µM. SK-MEL-5 TRPM1-promoter luciferase, 24 h; % of positive control, neutral wells = 0;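 active means mean activation of at least 80% with every replicate also reaching 80%; inconclusive means mean reaches 80% but some replicate falls short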
Wnt bcat act – activates Wnt/beta-catenin signaling in a reporter cell assay | activator, plate reader | actives 1.2% (n = 300,000) | AID 743398 | activation, % at 9.35 µM; in the data active means activation above about 30%, passing the limit was not always enough; inconclusive means no clear call, values can overlap the other calls
esBAF Ring1 qPCR – esBAF inhibition confirmed by Ring1 de-repression | mouse ESC E14, Ring1 mRNA RT-qPCR fold change | fold change at 33 µM | 550 tested, under 10 active | shares compounds with esBAF inh;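 active means Ring1 gene expression raised more than 2-fold over untreated cells in both replicates at either tested dose; inconclusive means only one replicate above 2-fold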;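 further: Ring1 transcript normalised to actin housekeeping signal by TaqMan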
esBAF Fgf4 qPCR – esBAF inhibition confirmed by Fgf4 repression. shares compounds with esBAF inh. actives 4% (n = 550). mouse ESC E14, Fgf4 mRNA qPCR fold change; hits give low values. Fgf4 expression fold change at 33 µM;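 active means Fgf4 expression under 0.8 fold of control in both repeat measurements at one or both tested doses; inconclusive means under 0.8 fold in just a single repeat measurement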;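 further: Fgf4 transcript normalised to actin in duplex TaqMan qPCR; cells exposed to compound for 24 h before lysis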
Bmi1 derepress – confirmation of esBAF inhibitors: Bmi1 de-repression in mouse ESCs | shares compounds with esBAF inh | mouse ESE14 ES cells, Bmi1 mRNA qPCR fold; hits give high values | fold change at 33 µM | 550 tested, under 10 active;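 active means Bmi1 expression fold change above 6 at either tested concentration, seen in replicate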;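 further: higher fold means more Bmi1 de-repression and stronger esBAF inhibition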
A549 cytotox – kills or reduces viability of A549 cells; shares compounds with esBAF inh; AID 743188; 550 tested, under 10 active; cell viability change % (negative = cytotoxic), % at 25 µM, hits read low; A549 cytotoxicity, plate reader; call rule not given here
HepG2 cytotox SP – cytotoxicity in HepG2 cells; plate reader; hits give low values; activity change, negative = inhibition, % at 25 µM; actives 4% (n = 550); shares compounds with esBAF inh; in the data active means activity change below about -50%
HEK293 cytotox SP – HEK293 cell cytotoxicity at single point; shares compounds with esBAF inh; plate reader; activity change, negative = inhibition, % at 25 µM, hits read low; actives 3% (n = 550); AID 743190; in the data active means activity change below about -38%, passing the limit was not always enough
A number is an active result; . = inactive; ? = inconclusive; / = not tested or not shown. Sampled rows, rich in hits. Any-hit rate of the full collection: about 4.3%.

SMILES	SMARCA2 act	FGF22 binding	esBAF inh	AF4-AF9 inh	MITF act	Wnt bcat act	esBAF Ring1 qPCR	esBAF Fgf4 qPCR	Bmi1 derepress	A549 cytotox	HepG2 cytotox SP	HEK293 cytotox SP
CC1(C)C=Cc2cc(-c3coc4cc(O)cc(O)c4c3=O)cc(O)c2O1	.	.	68	.	.	.	.	.	.	.	.	.
C[C@H](CO)N1C[C@H](C)[C@@H](CN(C)Cc2ccc(C(=O)Nc3ccccc3N)cc2)Oc2ccc(NS(=O)(=O)c3cccs3)cc2C1=O	/	.	.	.	/	/	/	/	/	/	/	/
O=C(NCc1ccccn1)Nc1ccc(Br)cc1Cl	.	.	56	.	?	.	.	.	.	.	.	.
Cc1ccc(NC(=O)c2ccc3c(=O)n4c(nc3c2)CCC4)cc1F	.	.	66.9	.	.	52.5	.	?	.	.	.	.
C[C@@H]1CCCCO[C@@H](CN(C)C(=O)Nc2ccc3c(c2)OCO3)[C@@H](C)CN([C@H](C)CO)C(=O)c2cc(NC(=O)c3ccncc3)ccc2O1	/	.	.	.	/	/	/	/	/	/	/	/
CCn1cnc2cc(NCc3ccc(OC)cc3)ccc21	.	/	56.3	/	.	/	.	?	.	.	.	.
COc1ccc2nc(C(c3ccc(C)cc3)n3c(-c4ccccc4Br)nc4ccccc43)[nH]c2c1 (stereo unspecified)	.	.	?	.	/	.	.	.	.	.	.	.
O=C(c1csc(Nc2ccccc2Cl)n1)N1CCCC1	.	/	54	/	/	/	.	.	.	.	.	.
CSc1nnc(NC(=O)C23CC4CC(CC(C4)C2)C3)s1	.	.	58	.	.	.	.	?	.	.	.	.
N#C[C@H]1[C@@H](c2ccccc2)[C@@H](CO)N1C(=O)C1CCCC1	/	.	.	.	/	/	/	/	/	/	/	/
Cc1onc(-c2ccccc2Cl)c1C(=O)Nc1sc2c(c1C#N)CCC2	.	/	.	/	/	/	/	/	/	/	/	/
NC(=O)c1sc2nc(-c3cccs3)ccc2c1N	.	.	58.8	.	.	.	.	.	.	.	.	.
O=C1CNC[C@@H]2[C@H](c3ccc(C4=CCCCC4)cc3)[C@@H](CO)N12	/	/	/	.	/	/	/	/	/	/	/	/
O=C(Cn1c(=O)oc2ccccc21)Nc1ccccc1N1CCOCC1	.	.	.	.	.	.	/	/	/	/	/	/
CCc1ccc2nc(N3CCN(C(=O)C(C)(C)C)CC3)sc2c1	.	.	?	.	.	.	/	/	/	/	/	/
CN1CCCC1CCNS(=O)(=O)c1ccc(Br)cc1 (stereo unspecified)	.	/	.	/	.	.	/	/	/	/	/	/
C[C@H](CO)N1C[C@H](C)[C@H](CN(C)C(=O)NC2CCCCC2)Oc2ncc(C#CCN(C)C)cc2C1=O	/	.	.	.	/	/	/	/	/	/	/	/
O=[N+]([O-])c1cccc(-c2cc3ccccc3[nH]2)c1	.	.	.	.	/	.	/	/	/	/	/	/
CCN1CCN(c2ccc(S(=O)(=O)N3CCCCC3)cc2NC(=O)c2ccccc2)CC1	.	.	.	.	.	.	/	/	/	/	/	/
COCC#Cc1cnc2c(c1)C(=O)N([C@H](C)CO)C[C@H](C)[C@@H](CN(C)C(=O)NC1CCCC1)O2	/	.	.	.	/	/	/	/	/	/	/	/
Cc1cccc(-n2nnc(C(=O)Nc3ccc(F)cc3)c2N)c1	.	/	62	/	/	/	.	.	.	.	.	.
CNc1cnc(-c2ccc(F)c(F)c2F)cn1	.	.	73.3	.	/	.	.	.	.	.	.	.
Cc1ccc(Cl)cc1-c1cc(C(=O)Nc2ccc(F)cc2)[nH]n1	.	.	63	.	/	.	.	.	.	.	.	.
COc1ccc([N+](=O)[O-])c(C=CC(=O)c2ccccn2)c1	.	.	/	.	/	.	/	/	/	/	/	/
CCC1CCCCN1C(=O)c1ccc2nc(Cc3ccc(OC)cc3)oc2c1 (stereo unspecified)	.	.	67	.	?	.	.	.	.	.	.	.
SMILES	SMARCA2 act	FGF22 binding	esBAF inh	AF4-AF9 inh	MITF act	Wnt bcat act	esBAF Ring1 qPCR	esBAF Fgf4 qPCR	Bmi1 derepress	A549 cytotox	HepG2 cytotox SP	HEK293 cytotox SP
Oc1[nH]c2ccccc2c1/C=N/c1nccs1	.	/	71	/	.	.	.	.	.	.	.	.
CC1CCN(c2oc(-c3cccc4ccccc34)nc2C#N)CC1	.	/	67	/	?	.	.	.	.	.	-53	.
C/C=C/c1ccc2c(c1)O[C@@H](CN(C)C(=O)c1ccccc1F)[C@H](C)CN([C@H](C)CO)S2(=O)=O	/	.	.	.	/	/	/	/	/	/	/	/
CS(=O)(=O)Nc1ccc2c(c1)[C@@H]1C[C@@H](CC(=O)NCCc3ccccc3)O[C@H](CO)[C@@H]1O2	/	.	.	.	/	/	/	/	/	/	/	/
CNC[C@H]1Oc2c(cccc2N(C)C)C(=O)N([C@H](C)CO)C[C@H]1C	/	.	.	.	/	/	/	/	/	/	/	/
C[C@@H]1CCCCO[C@H](CN(C)C(=O)Nc2cccc3ccccc23)[C@@H](C)CN([C@@H](C)CO)C(=O)c2cc(N(C)C)ccc2O1	/	/	.	/	/	/	/	/	/	/	/	/
COc1cc(C)ccc1OCc1cc(C(=O)N2CCN(C3CCCCC3)CC2)no1	.	.	61.2	.	.	.	.	.	.	.	.	.
C[C@@H]1CN([C@@H](C)CO)C(=O)c2cc(NS(=O)(=O)c3ccccc3)ccc2O[C@@H]1CN(C)C(=O)NC1CCCCC1	/	.	.	.	/	/	/	/	/	/	/	/
COc1cc(Cl)c(C)cc1NC(=O)c1cccc(OC)c1OC	.	.	57	.	.	.	.	.	.	.	.	.
Cc1noc(C)c1S(=O)(=O)N(C)C[C@@H]1OCCCC[C@H](C)Oc2ccc(NS(=O)(=O)c3ccccc3)cc2C(=O)N([C@H](C)CO)C[C@@H]1C	/	.	.	.	/	/	/	/	/	/	/	/
Cc1cc2oc(=O)cc(CN(C)Cc3cccc(F)c3)c2cc1Cl	.	.	.	.	.	.	/	/	/	/	/	/
COc1ccc(N2CCN(C(=O)c3ccc(Cn4c(=S)[nH]c5ccc(N6CCOCC6)cc5c4=O)cc3)CC2)cc1	.	.	68.3	.	.	.	.	.	.	.	.	.
CN(C)c1cccc(CNC(=O)c2csc([C@@H]3O[C@H](CO)[C@H](O)[C@H](O)[C@H]3O)n2)c1	.	.	.	.	/	.	/	/	/	/	/	/
COC(=O)Cc1ccc(OCc2ccc(Cl)nc2)cc1	.	.	59	.	95	.	.	.	.	.	.	.
O=C(C[C@@H]1C=C[C@@H](NC(=O)c2cccc(F)c2)[C@H](CO)O1)NCc1ccccc1	/	.	.	.	/	/	/	/	/	/	/	/
Cc1nc(-c2ccc(Cl)cc2)sc1C1(C)CC(c2cccnc2)=NO1 (stereo unspecified)	.	.	77.4	.	.	.	.	.	.	.	.	.
CC(=O)Oc1ccc(-c2cc3ccccc3oc2=O)cc1	.	.	69	.	/	.	.	?	.	.	.	.
CC(=O)N(C)C[C@H]1Oc2ncc(-c3cncnc3)cc2C(=O)N([C@H](C)CO)C[C@@H]1C	/	.	.	.	/	/	/	/	/	/	/	/

Screening results from PubChem BioAssay.
